The subject of experiment [1] is Plasmodium falciparum Sir2 (PF13_0152, Sir2A). The experiment in a line: pfSir2 binders on small-molecule microarrays, primary screen, biochemical, small-molecule microarray, 635 nm fluorescence (AID 1098).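 Note: score merges spot fluorescence intensity with its signal-to-noise ratio.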 To be noted: small-molecule microarray binding, fluorescence 635 nm; higher = more signal.
The nature of experiment [2]: small-molecule microarray binders of probe aDKK1, primary screen, biochemical, biotinylated probe, 635/667 nm fluorescence (AID 1099).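 Note: score merges 667nm spot fluorescence with signal to noise across triplicate slides; reference of the scale not given here.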 The settings on record: higher = more signal.
Experiment [3] is described as follows: small-molecule microarray binders of probe aCHRDL2, primary screen, biochemical, biotinylated probe, 635/667 nm fluorescence (AID 1100). The settings on record: higher = more signal.
Experiment [4] in a line: splicing luciferase reporter signal modulators, primary screen, spliceosome inhibition project, cell-based, HEK293, splice +/- reporter (AID 1101).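 Note: HEK293 cells carrying a splicing-competent luciferase reporter gene; test concentration not given here.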 The settings on record: luminescence, 24 h, higher = more signal, called active from +8 up or from −8 down.
For experiment [5], the target named is Fibroblast growth factor 10 (Homo sapiens) (UniProt O15520). Kind of experiment: FGF10 binders on small-molecule microarrays, primary screen, biochemical, small-molecule microarray, 635 nm fluorescence (AID 1102). To be noted: FGF10 binding, fluorescence 635 nm, higher = more signal.
Sequence of Fibroblast growth factor 10 (Homo sapiens) (O15520 whole entry, looked up): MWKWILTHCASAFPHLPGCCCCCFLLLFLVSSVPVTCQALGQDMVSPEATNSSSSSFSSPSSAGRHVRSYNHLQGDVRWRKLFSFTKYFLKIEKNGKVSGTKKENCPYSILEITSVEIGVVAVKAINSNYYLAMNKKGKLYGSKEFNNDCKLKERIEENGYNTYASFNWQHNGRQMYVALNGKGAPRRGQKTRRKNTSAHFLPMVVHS
Experiment [6] deals with glycogen synthase kinase-3 (GSK3A per assay name; protocol says GSK3B). The experiment in a line: GSK3 binders on small-molecule microarrays, primary screen, biochemical, small-molecule microarray, 635 nm fluorescence, GSK3A (AID 1103). Note: the record names both GSK3A and GSK3B. To be noted: small-molecule microarray binding, fluorescence 635 nm; higher = more signal.
Experiment [7] has as its target Epidermal growth factor receptor (Homo sapiens) (UniProt P00533). Kind of experiment: EGFR binders on small-molecule microarrays, primary screen, biochemical, small-molecule microarray, 635 nm fluorescence (AID 1104).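 Note: score merges 667 nm emission intensity with spot signal to noise over triplicate slides.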 The settings on record: EGFR binding, higher = more signal.
Experiment [8] deals with Follistatin-related protein 3 (Homo sapiens) (UniProt O95633). The experiment in a line: FSTL3 binders on small-molecule microarrays, primary screen, biochemical, small-molecule microarray, 635 nm fluorescence (AID 1105).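 Note: score merges emission near 667 nm and signal to noise per printed spot across three slides.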 The settings on record: FSTL3 binding, higher = more signal.
Sequence of Follistatin-related protein 3 (Homo sapiens) (O95633 whole entry, looked up): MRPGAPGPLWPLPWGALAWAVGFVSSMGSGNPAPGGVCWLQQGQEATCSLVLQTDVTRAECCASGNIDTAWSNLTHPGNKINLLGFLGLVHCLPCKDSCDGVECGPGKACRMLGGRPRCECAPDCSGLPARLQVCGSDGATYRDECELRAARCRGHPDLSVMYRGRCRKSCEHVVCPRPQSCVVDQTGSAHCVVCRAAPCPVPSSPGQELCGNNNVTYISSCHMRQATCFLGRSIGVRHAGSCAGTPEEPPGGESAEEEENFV
The target of experiment [9] is Dickkopf-related protein 1 (Homo sapiens) (UniProt O94907). The experiment in a line: DKK1 binders on small-molecule microarrays, primary screen, biochemical, small-molecule microarray, 635 nm fluorescence scan (AID 1106).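 Note: score merges emission near 667 nm with signal to noise over three replicate slides.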 To be noted: DKK1 binding, higher = more signal.
Sequence of Dickkopf-related protein 1 (Homo sapiens) (O94907 whole entry, looked up): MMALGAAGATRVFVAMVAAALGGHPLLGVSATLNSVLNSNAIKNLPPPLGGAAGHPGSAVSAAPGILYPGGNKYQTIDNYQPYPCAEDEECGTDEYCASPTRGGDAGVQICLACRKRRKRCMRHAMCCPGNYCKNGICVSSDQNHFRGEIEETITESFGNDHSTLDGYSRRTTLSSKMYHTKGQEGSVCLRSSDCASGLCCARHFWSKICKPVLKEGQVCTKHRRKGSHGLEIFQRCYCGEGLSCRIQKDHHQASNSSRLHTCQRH
The subject of experiment [10] is Inhibin beta A chain (activin A). The experiment in a line: INHBA (activin A) binders on microarrays, primary screen, biochemical, small-molecule microarray, 635 nm fluorescence scan (AID 1107).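 Note: mouse activin A protein probed at 4.33 µg/mL on printed slides; score merges bound-protein fluorescence near 667 nm with spot signal-to-noise.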 The settings on record: small-molecule microarray binding, higher = more signal.

We go through 13 molecules from PubChem BioAssay.

Calls of active or inactive are those of the source.

Sequence of Epidermal growth factor receptor (Homo sapiens) (P00533 whole entry, looked up): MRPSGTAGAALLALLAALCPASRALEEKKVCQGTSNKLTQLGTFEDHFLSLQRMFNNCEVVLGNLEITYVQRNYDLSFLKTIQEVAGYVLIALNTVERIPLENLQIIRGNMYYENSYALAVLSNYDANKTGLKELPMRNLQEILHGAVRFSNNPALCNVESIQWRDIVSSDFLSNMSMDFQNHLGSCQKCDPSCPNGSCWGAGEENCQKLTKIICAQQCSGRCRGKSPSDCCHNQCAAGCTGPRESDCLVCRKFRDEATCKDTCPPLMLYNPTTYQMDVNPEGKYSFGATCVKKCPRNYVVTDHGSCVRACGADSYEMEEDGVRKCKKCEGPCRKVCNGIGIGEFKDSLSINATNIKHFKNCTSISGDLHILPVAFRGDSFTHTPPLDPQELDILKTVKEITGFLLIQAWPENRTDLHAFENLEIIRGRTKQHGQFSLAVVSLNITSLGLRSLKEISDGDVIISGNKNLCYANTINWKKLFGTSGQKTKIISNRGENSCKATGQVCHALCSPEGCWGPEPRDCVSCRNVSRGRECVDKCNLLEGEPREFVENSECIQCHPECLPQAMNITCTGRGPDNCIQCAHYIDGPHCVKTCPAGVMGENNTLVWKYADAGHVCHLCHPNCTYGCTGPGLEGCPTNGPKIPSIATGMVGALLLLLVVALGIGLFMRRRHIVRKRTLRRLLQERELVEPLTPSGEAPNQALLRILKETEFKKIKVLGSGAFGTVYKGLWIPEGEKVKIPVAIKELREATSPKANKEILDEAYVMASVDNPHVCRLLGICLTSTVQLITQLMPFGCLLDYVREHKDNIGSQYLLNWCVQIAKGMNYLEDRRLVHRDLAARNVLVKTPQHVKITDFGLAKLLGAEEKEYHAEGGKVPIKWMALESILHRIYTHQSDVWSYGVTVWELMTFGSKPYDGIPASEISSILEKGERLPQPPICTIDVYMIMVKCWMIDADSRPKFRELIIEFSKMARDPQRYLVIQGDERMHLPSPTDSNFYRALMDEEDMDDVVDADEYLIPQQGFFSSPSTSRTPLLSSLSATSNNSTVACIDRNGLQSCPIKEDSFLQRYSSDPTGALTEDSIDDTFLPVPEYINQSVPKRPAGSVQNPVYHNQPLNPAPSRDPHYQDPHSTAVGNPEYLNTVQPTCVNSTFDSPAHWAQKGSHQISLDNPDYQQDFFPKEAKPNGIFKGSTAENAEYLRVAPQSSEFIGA

Regarding `O=C1C2C=CC(C(O)c3ccc(F)cc3)N(Nc3ccc([N+](=O)[O-])cc3)C2C(=O)N1c1ccccc1` (stereo not given), the composite z-score is 1.38 in experiment [1]; 0.343 in [2]; 0.839 in [3]; 0.638 in experiment [5]; 1.07 in [6]; -0.125 in experiment [7]. In addition, the composite z-score in experiment [8] is 0.558; in experiment [9], -0.272; in experiment [10], 0.556. For the same molecule, the z-score in [4] was 0.516 (inactive).

For `C=CCNC(=O)[C@H]1[C@@H]2C(=O)O[C@@H](c3ccccc3)[C@@H](c3ccccc3)N2[C@@H](c2ccc(OCCO)cc2)[C@]12C(=O)Nc1ccc(C#CCC(C(=O)OC)C(=O)OC)cc12`, the composite z-score in experiment [1] came out at 1.25; in experiment [2], 0.313; in [3] it was 0.655; in experiment [5], 1.29; in experiment [6], 1.09; in experiment [7], 0.787. Moreover, the composite z-score in experiment [8] amounted to 1.25; in experiment [9] it was 0.83; in [10] it was 0.559. The z-score in experiment [4] was 0.279 (inactive).

Take `CO[C@H]1O[C@H](CO)[C@@H](OC(=O)Nc2ccccc2)[C@@H]2OC(=O)[C@@H](Cc3ccc4ccccc4c3)C/C=C/C[C@H](Cc3ccc4ccccc4c3)C(=O)O[C@@H]12`: the composite z-score worked out at 1.08 in experiment [1]; 0.134 in experiment [2]; 0.402 in experiment [3]; 1.08 in experiment [5]; 0.899 in [6]; 0.204 in [7]. Besides, the composite z-score in experiment [8] was 0.531; in experiment [9], -0.112; in [10] it was 0.962. For the same molecule, in experiment [4], the z-score is -0.916 (inactive).

`CCOc1ccc(N2C(=O)CSC2c2cccc([N+](=O)[O-])c2)cc1` (stereo not given): the composite z-score in [1] is 0.891; in experiment [2] it was -0.117; in experiment [3], -0.0935; in experiment [5], 0.344; in [6], 0.0863; in [7] it was 0.354. The composite z-score in experiment [8] was 0.241; in [9], 0.168; in [10] it was -0.0762. In addition, in experiment [4], the z-score was -0.105 (inactive).

For `COCCOC(=O)N1C(=O)[C@@]2(c3cc(C#CC4(O)CCCCCC4)ccc31)[C@H](C(=O)Nc1nc3ccccc3s1)[C@H]1C(=O)O[C@H](c3ccccc3)[C@H](c3ccccc3)N1[C@@H]2c1ccc(OCCO)cc1`, the composite z-score in [1] stood at 1.28; in experiment [2], 0.0895; in experiment [3], 0.0903; in experiment [5], 1.25; in experiment [6], 1.3; in [7], 0.583. For the same molecule, the composite z-score in [8] was 1.37; in [9] it was 0.84; in experiment [10], 0.8. For the same molecule, the z-score in experiment [4] was -0.426 (inactive).

Regarding `O=C(NC1CC1)[C@@H]1c2ccccc2C(=O)N(Cc2cc(F)cc(C(F)(F)F)c2)[C@H]1c1ccc(CO)cc1`, the composite z-score in experiment [1] was 1.62; in [2], -0.284; in experiment [3], 0.447; in experiment [5], -0.216; in experiment [6], 0.296; in [7] it was -1.18. Also, the figures for the composite z-score in experiment [8], in experiment [9] and in experiment [10] were -0.317, -0.666 and -0.142, respectively. Besides, the z-score in [4] was 0.191 (inactive).

As for `COC(=O)[C@@]1(CCC(=O)OC(C)(C)C)N=C(c2ccc(OCCCO)cc2)O[C@H]1c1ccccc1`, the composite z-score in [1] is 1.22; in [2], 0.592; in experiment [3], 0.997; in experiment [5], -0.19; in [6], -0.0344; in [7] it was -1.03. The composite z-score in experiment [8] is -0.808; in experiment [9] it was -0.239; in experiment [10], 0.501. In addition, in experiment [4], the z-score is 0.509 (inactive).

As to `O=C1C2C=CC(C(O)c3c(F)cccc3Cl)N(Nc3ccccc3F)C2C(=O)N1c1ccccc1` (stereo not given), the composite z-score in experiment [1] is 0.537; in experiment [2], 0.923; in experiment [3], 1.09; in experiment [5], 1.28; in experiment [6], 0.533; in experiment [7], -0.0195. The composite z-score in experiment [8] was 0.551; in experiment [9], -0.62; in experiment [10] it was 0.87. Further, the z-score in experiment [4] is 1.4 (inactive).

In the case of `COCC(=C=CC[C@@H](O)c1ccc(OCCO)cc1)C[C@@H](O)c1ccccn1`, the composite z-score in experiment [1] is 0.0525; in experiment [2] it was -0.201; in experiment [3] it was -0.288; in experiment [5], 0.377; in [6], 0.0621; in [7], 0.0724. Besides, the composite z-score stood at 0.439 in experiment [8], 0.0579 in experiment [9] and 1.18 in [10]. The z-score in experiment [4] is 0.0733 (inactive).

As to `CCCC(=O)N(CCc1c[nH]c2ccccc12)[C@@H]1CC(C(=O)NCCO)=C[C@H](Oc2c(I)cc(CO)cc2OC)[C@H]1O`, the composite z-score is -0.575 in experiment [1]; -0.334 in experiment [2]; -0.516 in experiment [3]; -0.0122 in experiment [5]; -0.431 in [6]; 0.164 in [7]. The composite z-score stood at 0.0027 in [8], 0.404 in experiment [9] and 0.181 in [10]. In experiment [4], the z-score is -0.125 (inactive).

As to `CCN(CC)c1ccc(N2CC=CC34O[C@@H]5C=CCOC(=O)[C@@H]5[C@H]3C(=O)N(CCCCCCO)[C@@H]4C2=O)cc1` (stereo not given in full), the composite z-score in [1] is 1.85; in experiment [2], -0.131; in experiment [3] it was 0.844; in experiment [5] it was -0.655; in experiment [6], -0.559; in [7] it was -0.366. In addition, the composite z-score is -0.406 in experiment [8], -0.863 in experiment [9] and 1.17 in [10]. Besides, the z-score in experiment [4] was -0.93 (inactive).

Turning to `CCCCC(=C=CC[C@@H](O)c1cccc(OCCO)c1)C[C@@H](O)c1ccccn1`, the composite z-score in experiment [1] is 1.6; in experiment [2], -0.132; in [3], -0.387; in experiment [5], 1.06; in experiment [6], 0.839; in [7], -0.181. The composite z-score in experiment [8] is 1.07; in experiment [9], 0.168; in [10], 0.869. Also, the z-score in [4] was -0.123 (inactive).

With `C=CCOC(=O)[C@H]1[C@@H]2C(=O)O[C@@H](c3ccccc3)[C@@H](c3ccccc3)N2[C@@H](c2ccc(OCCOC(=O)[C@@H]3C[C@@H]4C(=O)N5CCC[C@H]5C(=O)N4[C@@H]3c3cccc(OCCO)c3)cc2)[C@]12C(=O)Nc1ccc(I)cc12`, the composite z-score is 1.59 in experiment [1]; -0.214 in [2]; -0.158 in experiment [3]; 1.42 in experiment [5]; 1.15 in [6]; 0.702 in experiment [7]. In addition, the results for the composite z-score in experiment [8], in experiment [9] and in [10] were 1.39, 1.2 and 0.76, respectively. The z-score in experiment [4] is 0.0567 (inactive).
